PubChem BioAssay (EPA / NIEHS)
Records with an inconclusive call do not appear. The source holds several records for some structures; these can differ, active in one and inactive in another. Calls of active or inactive are those of the source. How the source made its calls, unless noted: active means hit-call score of the fitted dose curve at least 0.9, where 1 is the maximum; inactive means score below 0.9.

Legend:
[1] = read-out: Interleukin-8 (IL8), CXCL8 (gene 3576); test: BSK_3C_IL8: BioMAP Diversity Plus: 3C Assay for Interleukin-8 (IL8) Biomarker Activity (AID 2283020); conditions: primary human endothelial cells (HUVEC); actives raise or lower the signal
Procedure, shortened: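 Endothelial primary cells of human umbilical vein origin are dosed with chemical; after 24 h the IL-8 biomarker is measured by ELISA, and concentration–response is fitted in both directions versus DMSO.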

[2] = read-out: Monokine induced gamma interferon (MIG), CXCL9 (gene 4283); test: BSK_3C_MIG: BioMAP Diversity Plus: 3C Assay for Monokine induced gamma interferon (MIG) Biomarker Activity (AID 2283021); conditions: primary human endothelial cells (HUVEC); actives raise or lower the signal;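 on AC50: MIG protein level measured by immunoassay in the treated endothelial cultures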
Procedure, shortened: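 Endothelial primary cells (human umbilical vein) are dosed with test chemical in the 3C system. MIG levels are measured by ELISA at 24 h and fitted in both directions relative to DMSO.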

[3] = BSK_3C_SRB: Viability Assessment in the BioMAP Diversity Plus: 3C Assay (AID 2283023); conditions: primary human endothelial cells (HUVEC);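 further: fitted both ways against DMSO so a hit may be signal rise or drop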
Procedure, shortened: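 Primary human umbilical vein endothelial cells in the 3C system were read 24 h after compound dosing. Total protein was stained with 0.1% sulforhodamine B after 10% TCA fixation and read at 560 nm, with bidirectional fitting against DMSO as baseline.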

[4] = BSK_3C_Vis: BioMAP Diversity Plus: 3C Assay for Morphology Visualization (AID 2283025); conditions: primary human endothelial cells (HUVEC);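 further: fitted both ways so gain or loss versus DMSO counts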
Procedure, shortened: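 Morphology read by light microscopy serves as a background control for the multiplexed 3C assay in human umbilical vein endothelial cells, taken 24 h after dosing, with DMSO as the negative control and bidirectional curve fitting.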

[5] = read-out: Pselectin, SELP (gene 6403); test: BSK_4H_Pselectin: BioMAP Diversity Plus: 4H Assay for Pselectin Biomarker Activity (AID 2283026); conditions: primary human endothelial cells (HUVEC); actives raise or lower the signal
Procedure, shortened: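 Endothelial primary cells (human umbilical vein) are dosed, incubated 24 h, and assayed for surface P-selectin by ELISA; responses in either direction are fitted relative to the DMSO negative control.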

[6] = BSK_4H_SRB: Viability Assessment in the BioMAP Diversity Plus: 4H Assay (AID 2283027); conditions: primary human endothelial cells (HUVEC);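 further: cells exposed to compound for 24 h before staining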;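 on AC50: curves fitted both ways versus DMSO so AC50 may be loss or gain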
Procedure, shortened: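 HUVEC, 24 h post-dose; 10% TCA fix, 0.1% SRB stain, A560 nm. Total protein = overt cytotoxicity, parallel to biomarker read. Bidirectional fit vs DMSO baseline.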

[7] = BSK_BE3C_SRB: Viability Assessment in the BioMAP Diversity Plus: BE3C Assay (AID 2283028); conditions: primary human bronchial epithelial cells;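 on AC50: fitted both ways so AC50 may mark signal gain or loss versus DMSO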
Procedure, shortened: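 Human primary bronchial epithelial cells were exposed to test chemicals for 24 h. Total protein in parallel cultures was then measured by staining with 0.1% sulforhodamine B after 10% TCA fixation, with absorbance read at 560 nm. Activity was fitted bidirectionally against DMSO.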

[8] = read-out: Thrombomodulin, THBD (gene 7056); test: BSK_3C_Thrombomodulin: BioMAP Diversity Plus: 3C Assay for Thrombomodulin Biomarker Activity (AID 2283029); conditions: primary human endothelial cells (HUVEC); actives raise or lower the signal
Procedure, shortened: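 Endothelial cells from umbilical vein are dosed with test chemical and incubated 24 h. Thrombomodulin is then quantified by ELISA, with DMSO serving as negative control and activity baseline.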

[9] = read-out: Urokinase-type plasminogen activator receptor (uPAR), PLAUR (gene 5329); test: BSK_4H_uPAR: BioMAP Diversity Plus: 4H Assay for Urokinase-type plasminogen activator receptor (uPAR) Biomarker Activity (AID 2283030); conditions: primary human endothelial cells (HUVEC); actives raise or lower the signal
Procedure, shortened: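 Primary human umbilical vein endothelial cells were exposed to chemical for 24 h before cell-surface uPAR was quantified by ELISA. Activity was fitted bidirectionally against the DMSO negative control baseline.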

[10] = read-out: Vascular endothelial growth factor receptor 2 (Homo sapiens) (UniProt P35968); test: BSK_4H_VEGFRII: BioMAP Diversity Plus: 4H Assay for Vascular endothelial growth factor receptor 2 (VEGFR2) Biomarker Activity (AID 2283031); conditions: primary human endothelial cells (HUVEC); actives raise or lower the signal;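 on AC50: cell-surface VEGFR2 protein level quantified by ELISA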
Procedure, shortened: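 Primary human umbilical vein endothelial cells in the BioMAP 4H system were dosed with test chemical, and 24 h later VEGFRII was measured by ELISA. Activity was fitted bidirectionally against DMSO as negative control and baseline.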

[11] = read-out: Human Leukocyte Antigen - DR isotype (HLADR), HLA-DRA (gene 3122); test: BSK_BE3C_HLADR: BioMAP Diversity Plus: BE3C Assay for Human Leukocyte Antigen - DR isotype (HLADR) Biomarker Activity (AID 2283032); conditions: primary human bronchial epithelial cells; actives raise or lower the signal
Procedure, shortened: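 Chemicals are dosed onto BE3C bronchial epithelial cultures of human origin and left 24 h. HLA-DR is then measured by ELISA, and the endpoint is fitted in both directions using DMSO as the activity baseline.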

[12] = read-out: Vascular cell adhesion molecule 1 (VCAM1), VCAM1 (gene 7412); test: BSK_4H_VCAM1: BioMAP Diversity Plus: 4H Assay for Vascular cell adhesion molecule 1 (VCAM1) Biomarker Activity (AID 2283033); conditions: primary human endothelial cells (HUVEC); actives raise or lower the signal
Procedure, shortened: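 Chemicals are added to primary human umbilical vein endothelial cells. After 24 h, VCAM-1 levels are measured by ELISA. Values come from bidirectional fitting referenced to DMSO.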

[13] = read-out: Interferon-gamma inducible Protein 10 (IP10), CXCL10 (gene 3627); test: BSK_BE3C_IP10: BioMAP Diversity Plus: BE3C Assay for Interferon-gamma inducible Protein 10 (IP10) Biomarker Activity (AID 2283034); conditions: primary human bronchial epithelial cells; actives raise or lower the signal
Procedure, shortened: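 IP-10 quantified by ELISA serves as the endpoint. Cells: primary human bronchial epithelium, read 24 h after compound addition. Activity is derived by bidirectional fitting with DMSO as negative control.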

[14] = read-out: Transforming growth factor beta 1 (TGFb1), TGFB1 (gene 7040); test: BSK_BE3C_TGFb1: BioMAP Diversity Plus: BE3C Assay for Transforming growth factor beta 1 (TGFb1) Biomarker Activity (AID 2283036); conditions: primary human bronchial epithelial cells; actives raise or lower the signal
Procedure, shortened: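 Bronchial epithelial primary cells are treated with test chemical, then TGF-b1 is quantified by ELISA after 24 hours. Values derive from bidirectional fitting against DMSO, with cytotoxicity checked by SRB staining in parallel cultures.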

[15] = read-out: Plasminogen activator inhibitor-1 (PAI1), SERPINE1 (gene 5054); test: BSK_BE3C_PAI1: BioMAP Diversity Plus: BE3C Assay for Plasminogen activator inhibitor-1 (PAI1) Biomarker Activity (AID 2283037); conditions: primary human bronchial epithelial cells; actives raise or lower the signal
Procedure, shortened: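 Values derive from bidirectional fitting against DMSO baseline of PAI-1 levels, measured by ELISA in human bronchial epithelial cells 24 h after compound addition.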

[16] = read-out: Urokinase-type plasminogen activator receptor (uPAR), PLAUR (gene 5329); test: BSK_BE3C_uPAR: BioMAP Diversity Plus: BE3C Assay for Urokinase-type plasminogen activator receptor (uPAR) Biomarker Activity (AID 2283039); conditions: primary human bronchial epithelial cells; actives raise or lower the signal
Procedure, shortened: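 Steps: dose human primary bronchial epithelial cells, incubate 24 h, measure uPAR by ELISA, then fit gain- or loss-of-signal response bidirectionally relative to DMSO.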

[17] = target: human Vitamin D Receptor (VDR), VDR (gene 7421) (UniProt P11473); test: ATG_VDR_TRANS: Attagene TRANS-FACTORIAL HepG2 Assay for human Vitamin D Receptor (VDR) (AID 2283022; active means hit-call score of the fitted dose curve at least 0.9, where 1 is the maximum)
Procedure, shortened: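 HepG2 cells were transiently transfected with multiple GAL4-UAS reporter units, so signal reflects exogenous chimeric receptor-Gal4 activity. After 24 h compound exposure, reporter mRNA was measured by RT-PCR, fluorescent labelling and capillary electrophoresis, fitted for gain of signal versus DMSO.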

[18] = read-out: urokinase plasminogen activator (uPA), PLAU (gene 5328); test: BSK_BE3C_uPA: BioMAP Diversity Plus: BE3C Assay for urokinase plasminogen activator (uPA) Biomarker Activity (AID 2283038); conditions: primary human bronchial epithelial cells; actives raise or lower the signal;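 further: uPA protein level quantified by ELISA in cell cultures; uPA read one day after compound addition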
Procedure, shortened: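 Human primary bronchial epithelial cells were exposed to chemical for 24 h, then uPA levels were measured by ELISA. Responses were fitted bidirectionally against DMSO as negative control and baseline. Parallel SRB staining of total protein gauged overt cytotoxicity.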

Measured: AC50

Chain of human Vitamin D Receptor (VDR), VDR (gene 7421) (P11473 whole entry, looked up, the tested form may be a part): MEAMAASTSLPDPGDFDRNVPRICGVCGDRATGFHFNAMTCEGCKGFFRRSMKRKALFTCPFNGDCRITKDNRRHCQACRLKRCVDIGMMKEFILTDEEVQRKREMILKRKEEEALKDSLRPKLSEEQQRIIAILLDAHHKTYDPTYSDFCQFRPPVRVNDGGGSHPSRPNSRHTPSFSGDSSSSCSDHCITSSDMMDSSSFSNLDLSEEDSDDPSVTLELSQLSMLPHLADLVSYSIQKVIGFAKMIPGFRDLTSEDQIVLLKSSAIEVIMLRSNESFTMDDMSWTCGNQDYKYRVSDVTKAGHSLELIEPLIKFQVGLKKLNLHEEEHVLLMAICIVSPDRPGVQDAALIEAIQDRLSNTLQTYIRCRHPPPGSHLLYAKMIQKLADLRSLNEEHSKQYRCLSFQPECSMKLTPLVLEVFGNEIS

OCCN1CCOCC1
not listed: [17] | [18]
inactive: all other assays above

CC(C)(C)c1cccc(O)c1
not listed: [5] | [18]
inactive: all other assays above

O=C(c1ccc(OCCN2CCCCC2)cc1)c1c(-c2ccc(O)cc2)sc2cc(O)ccc12
inactive: [17] | [8] | [10]
active: [1] 20 µM | [2] 36.1 µM | [3] 18.8 µM | [4] 22.3 µM | [6] 33.2 µM | [7] 38.1 µM | [9] 25.3 µM | [11] 20.3 µM | [12] 34.5 µM | [13] 39.2 µM | [14] 31.9 µM | [15] 22.4 µM | [16] 31.8 µM

O=S(=O)(O)C(F)(F)C(F)(F)OC(F)(F)C(F)(F)F
active: [1] 5.95 µM
inactive: [1] | [2] | [3] | [5] | [6] | [7] | [8] | [9] | [10] | [11] | [12] | [13] | [15] | [16]

O=C1OC2(c3ccc(O)cc3Oc3cc(O)ccc32)c2ccccc21
active: [1] 20 µM
not listed: [5] | [17] | [18]
inactive: all other assays above

CC(=O)c1ccc(C)cc1
active: [10] 1.45 µM
inactive: [1] | [2] | [3] | [6] | [7] | [8] | [9] | [10] | [11] | [12] | [13] | [15] | [16]

CC(C)Cc1ccc(C(C)C(=O)O)cc1 (stereo not given)
active: [1] 0.0158 µM
not listed: [5] | [17] | [18]
inactive: all other assays above

CCCCOCCOCCO
not listed: [5] | [17] | [18]
inactive: all other assays above

CCCCCCCCCC(=O)OCC
inactive: [2] | [17] | [7] | [10] | [11] | [15] | [16]
active: [1] 33.2 µM | [3] 32 µM | [4] 14.1 µM | [6] 31.5 µM | [8] 29.7 µM | [9] 20 µM | [12] 31.7 µM | [13] 20 µM | [14] 20 µM

Nc1ccc(N)c([N+](=O)[O-])c1
not listed: [5] | [17] | [18]
inactive: all other assays above

CC1(C)[C@H](C=C(Cl)Cl)[C@H]1C(=O)OCc1cccc(Oc2ccccc2)c1
not listed: [5]
inactive: all other assays above
